Inconclusive results are not listed. Where a call stands in place of a potency, no number is given. Activity calls are given as the source filed them. Calls follow the shape of the dose curve; as a rule, active = well fitted inhibition curve with a large enough effect; inconclusive = small, poorly fitted or top-dose-only effect; inactive = flat fitted curve, though single readings scatter.
Potency is read from the fitted curve at half-maximal effect.

Sequence of Voltage-gated inwardly rectifying potassium channel KCNH2 (Homo sapiens) (Q12809 whole entry, looked up): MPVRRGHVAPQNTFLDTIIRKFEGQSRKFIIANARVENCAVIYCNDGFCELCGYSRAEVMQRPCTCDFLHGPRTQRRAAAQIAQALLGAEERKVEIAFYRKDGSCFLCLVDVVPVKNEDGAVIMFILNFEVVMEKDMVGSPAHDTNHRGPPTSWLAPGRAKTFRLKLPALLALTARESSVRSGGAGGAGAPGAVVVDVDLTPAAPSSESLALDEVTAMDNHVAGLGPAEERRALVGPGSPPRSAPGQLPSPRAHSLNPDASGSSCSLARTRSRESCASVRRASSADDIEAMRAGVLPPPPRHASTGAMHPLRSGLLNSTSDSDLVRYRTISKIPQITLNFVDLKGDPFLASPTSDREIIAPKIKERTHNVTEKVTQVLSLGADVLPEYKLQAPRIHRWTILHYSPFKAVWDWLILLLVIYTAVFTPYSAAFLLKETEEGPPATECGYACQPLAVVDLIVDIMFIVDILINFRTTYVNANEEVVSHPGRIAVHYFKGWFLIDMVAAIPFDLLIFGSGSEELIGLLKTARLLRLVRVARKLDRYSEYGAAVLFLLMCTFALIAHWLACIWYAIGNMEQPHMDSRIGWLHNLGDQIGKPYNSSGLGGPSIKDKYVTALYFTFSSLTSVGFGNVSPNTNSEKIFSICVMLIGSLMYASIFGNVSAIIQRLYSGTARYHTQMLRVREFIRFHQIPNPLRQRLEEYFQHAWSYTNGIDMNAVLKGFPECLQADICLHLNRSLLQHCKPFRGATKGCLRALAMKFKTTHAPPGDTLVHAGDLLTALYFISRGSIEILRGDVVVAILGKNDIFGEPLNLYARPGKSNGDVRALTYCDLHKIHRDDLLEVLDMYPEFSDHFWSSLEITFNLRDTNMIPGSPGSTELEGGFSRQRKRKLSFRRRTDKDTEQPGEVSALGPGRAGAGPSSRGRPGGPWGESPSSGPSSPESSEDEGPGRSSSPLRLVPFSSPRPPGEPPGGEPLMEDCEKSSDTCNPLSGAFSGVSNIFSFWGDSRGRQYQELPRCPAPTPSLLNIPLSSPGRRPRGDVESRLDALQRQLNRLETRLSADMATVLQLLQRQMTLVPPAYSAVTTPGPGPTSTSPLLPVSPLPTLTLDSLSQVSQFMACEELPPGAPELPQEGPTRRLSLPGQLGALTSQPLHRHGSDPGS

This assay has as its target Voltage-gated inwardly rectifying potassium channel KCNH2 (Homo sapiens) (UniProt Q12809). Description: qHTS Assay for Small Molecule Inhibitors of the Human hERG Channel Activity (AID 588834).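 Also: lower thallium flux fluorescence means stronger hERG block; nearly all actives have a fitted effect of over 50% in size.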 The following applies: U2OS BacMam hERG, FluxOR thallium flux fluorescence; series mostly up to 92.2 µM. From the text: NIH Chemical Genomics Center [NCGC]
National Institutes of Environmental Health Sciences [NIEHS]
National Toxicology Program [NTP]
We have developed a 1536-well cell-based assay for quantitative high throughput screening (qHTS) to determine in vitro hERG channel blockage as a measure of cardio toxicity with small molecules. This particular assay uses the U2OS cell line which is derived from human osteosarcoma.
NCGC Assay Protocol Summary:
HERG assay (FluxORTM thallium flux assay) was initially developed by Invitrogen/Molecular Probes, and then miniaturized into 1536-well plate in a homogeneous format by NCGC. This assay measures the activity of potassium channel using thallium dye (FluxOR) flux as surrogate measurement for potassium into the cells with a FDSS-7000 kinetic plate reader (Hamamatsu Corp., Hamamatsu City, Japan). The hERG ion channel is transduced into mammalian cells (U2OS) using a baculovirus (Bacmam) construct harboring the hERG K+ ion channel. So far we screened LOPAC1280 library (Sigma), the NTP collection of 1408 compounds, and the NCGC Pharmaceutical Collection (NPC), in which many well defined HERG blockers are present. The rank order potencies of many of these compounds are similar to that of other HERG assays (membrane potential, Rb+ flux, patch clamp, etc). This quick and homogeneous assay is also found to be sensitive, specific, and robust.
Using the FluxORTM thallium flux assay, the activity of potassium channel using thallium dye (FluxOR) flux as surrogate measurement for potassium into the cells was measured in the U2OS cell line transduced with hERG K+ ion channel using a baculovirus (Bacmam) using Opti-MEM medium (Invitrogen) containing 2% fetal calf serum (FCS, HyCone) following loading buffer addition, compound treatment for around 10 minutes and finally adding stimulation buffer. The assay was performed in black clear Kalypsys 1536-well plates. In the screen, Astemizole was used as positive controls. Library compounds were measured for their ability to cause hERG channel blockage in the cell line, as reflected by a decrease in fluorescence intensity, in a concentration-dependent manner. […] AC50 values were determined from concentration-response data modeled with the standard Hill equation.
qHTS protocol for hERG-U2OS cellular assay
[Step] [Parameter] [Value] [Description]
1. Day 1: Replace medium in 70-80% confluent T225 flask with 2.5 mL of hERG-BacMam virus plus 12.5 mL of phosphate buffered saline (PBS) (corresponding roughly to a multiplicity of infection ratio of 100 virus particles/cell)
2. Incubation: 4 hrs @ room Temperature in Dark
3. Reagent; Remove virus; wash once with 25 ml DPBS
4. Reagent; 35 ml culture medium
5. Incubation; 37 °C overnight
6. Day2: Reagent; 3 uL; 2000 U2OS cells/well
7. Time; 4 hr; 37 °C incubation
8. Loading buffer; 1 uL; 0.7X;
9. Incubation: 1hr @ RT in Dark.
12. Time; 10min; 37 °C incubation
13. Read fluorescence Intensity on FDSS for 10 Sec with 1 sec interval
14. Reagent; 1 uL; stimulation buffer
15. Read fluorescence Intensity on FDSS for 2 min with 1 sec interval
16. Detection; Fluorescence Intensity; FDSS
With `Cc1cnc[nH]1`, the Potency entry was “inactive”.
As for `CC(C)CC(C)N` (stereo not given), the Potency entry was “inactive”.
To `O=C(Cc1ccccc1)OCc1ccccc1` belongs “inactive”.
With `CCN(CC)CCO` the entry was “inactive”.
With `C(CCOCC1CO1)COCC1CO1` (stereo not given) the entry was “inactive”; with `ClCCBr`, “inactive”; with `CCNCC`, “inactive”.
For `Nc1ccc(-c2ccccc2)cc1`, the Potency result is “inactive”.
To `CCOC(=O)CC(SP(=O)(OC)OC)C(=O)OCC` (stereo not given) belongs “inactive”.
Take `Nc1cc(Cl)cc(Cl)c1`: the Potency entry is “inactive”.
Turning to `ClCCCCl`, the Potency entry was “inactive”.
With `CC(C)(Cl)[N+](=O)[O-]`, the Potency result was “inactive”.
Turning to `c1ccc(OCC2CO2)cc1` (stereo not given), the Potency result was “inactive”.
In the case of `Cc1cc(-c2cc(C)c(N)c(C)c2)cc(C)c1N`, the Potency result was “inactive”.
In the case of `N#CCBr`, the Potency result is “inactive”.
Consider `O=C(O)CCl`, for which the Potency entry is “inactive”.
As for `Cc1coc2c1CCC(C)C2` (stereo not given), the Potency result is “inactive”.
To `O=[N+]([O-])c1ccc(Cl)cc1` belongs “inactive”; to `BrCCc1ccccc1`, “inactive”; to `CCCCOC(C)=O`, “inactive”.
On to `CCCCC(=O)Cl`, for which the Potency result is “inactive”.
To `c1ccc(N=NNc2ccccc2)cc1` belongs 39.8 µM (active).
Regarding `CSSC`, the Potency entry is “inactive”.
With `CN(C)c1ccccc1` the entry was “inactive”; with `C=COC(C)=O`, “inactive”; with `Clc1cc(Cl)c(Cl)c(Cl)c1`, “inactive”.
On to `Oc1cc(Cl)cc(Cl)c1`, for which the Potency entry is “inactive”.
As for `C=CC(=O)OCCN(C)C`, the Potency entry was “inactive”.
Regarding `COc1ccccc1N`, the Potency result is “inactive”.
Consider `Nc1ccc2ccccc2c1`, for which the Potency result was “inactive”.
With `C/C=C/CC#N` the entry was “inactive”; with `Oc1cccc(Cl)c1`, “inactive”.
As for `N#C/C=C/C#N`, the Potency entry was “inactive”.
`[N-]=[N+]=[N-]`: the Potency result was “inactive”.
As to `Cc1ccc(N)c(N)c1`, the Potency result was “inactive”.
For the compound `O=C(Cl)OCc1ccccc1`, the Potency entry was “inactive”.
To `c1ccc2c(c1)CCNC2` belongs “inactive”.
Consider `N#CC(O)c1ccccc1` (stereo not given), for which the Potency result is “inactive”.
Turning to `O=Cc1ccc(Cl)cc1Cl`, the Potency entry was “inactive”.
Consider `CCCCNC(=O)n1c(NC(=O)OC)nc2ccccc21`, for which the Potency entry is “inactive”.

The values are drawn from PubChem BioAssay (NCATS).
